IL1B secr inh – inflammasome signaling inhibition, IL-1 beta readout. AID 743279. activity change, % at 57.5 µM. 4.7% of 360,000 active. THP-1 LPS/ATP IL-1B secretion, AlphaLISA, 16 h; stronger effect = lower value; in the data active = activity change below about -50%; inconclusive = mostly about -30% to -49%
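THP-1 cells pretreated 1 hr with compounds (up to 57.5 uM final), then stimulated with LPS (250 ng/mL final) plus ATP (1.25 mM final); secreted IL-1B measured by AlphaLISA after 16 hr, decreased signal indicating inhibition.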
RORg inh – ROR gamma (mouse) transcription inhibition. P51450. Drosophila S2 Gal4-RORgamma UAS-luciferase reporter, 20 h. Potency, µM (highest dose often 53.6 µM), inactives show at the top dose activity change, negative = inhibition, hits mostly inhibitors. 5.4% of 310,000 active. AID 2551; note: potency is the fitted concentration of half-maximal effect; nearly all actives have a fitted effect of over 60% in size
Target sequence (P51450 whole entry, looked up, the tested form may be a part): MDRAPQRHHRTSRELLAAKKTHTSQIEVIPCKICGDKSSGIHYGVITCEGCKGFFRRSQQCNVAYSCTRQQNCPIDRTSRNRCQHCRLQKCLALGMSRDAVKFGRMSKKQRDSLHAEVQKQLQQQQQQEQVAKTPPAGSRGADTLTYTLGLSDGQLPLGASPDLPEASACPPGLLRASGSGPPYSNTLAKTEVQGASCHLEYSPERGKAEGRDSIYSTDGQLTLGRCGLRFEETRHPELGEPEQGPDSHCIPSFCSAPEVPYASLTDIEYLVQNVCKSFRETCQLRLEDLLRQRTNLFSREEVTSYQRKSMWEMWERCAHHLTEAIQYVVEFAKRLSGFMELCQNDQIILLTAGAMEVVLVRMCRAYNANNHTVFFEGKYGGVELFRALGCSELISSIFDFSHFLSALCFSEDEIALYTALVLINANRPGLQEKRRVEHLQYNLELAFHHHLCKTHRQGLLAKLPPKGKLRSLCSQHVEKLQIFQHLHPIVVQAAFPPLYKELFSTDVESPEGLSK
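ROR gamma transcriptional activity was tracked as Gal4-UAS luciferase output in stably transfected Drosophila Schneider cells, with compound added 1 hr before 700 uM copper sulfate induction and a 20 hr ambient-temperature incubation.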
DT40 TDP1 no CPT – qHTS for Inhibitors of human tyrosyl-DNA phosphodiesterase 1 (TDP1): qHTS in cells in absence of CPT; AID 686978, 2013; DT40 Tdp1-/- hTDP1 cells, no CPT, ATP luminescence, 48 h; 15% of 420,000 active; Potency, µM (highest dose often 46.2 µM), for inactives: top-dose activity change, negative = growth inhibition, usual class: inhibitors; note: potency is the fitted concentration of half-maximal effect; nearly all actives have a fitted effect of over 55% in size
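Compound effects on proliferation are scored in DT40 Tdp1-/-;hTDP1 cells in the absence of CPT. ATP levels (CellTiter-Glo luminescence) are recorded after a ≥48 hr, 37 °C incubation.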
ELG1 repair inh – blocks ELG1-dependent DNA repair in HEK293T cells. HEK293T ELG1-luciferase reporter, luminescence, 16 h; DNA damage induced by 5-fluorouridine. Potency, µM (doses to about 46.1 µM), for the others: at the top dose activity change, negative = inhibition, actives largely listed as inhibitors. 2.3% of 330,000 active. AID 504467; note: potency is the fitted concentration of half-maximal effect; nearly all actives have a fitted effect of over 55% in size
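HEK293T cells expressing luciferase-tagged ELG1 (2,000/well) received 5-Fluorouridine plus compound or DMSO for 16 hr at 37 °C. Luciferase was read by ONE-Glo luminescence after 30 min at room temperature.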
Gal4-VP16 FLuc – Gal4-VP16 reporter inhibition counter-screen. Potency, µM (titrated, usually from 53.6 µM), for inactives: at the top dose activity, negative = inhibition, usual class: inhibitors. Drosophila S2 Gal4-VP16 UAS-luciferase, luminescence, 20 h. 3.5% of 310,000 active;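 note: Gal4-VP16 expression switched on by copper sulfate through the metallothionein promoter; potency is the fitted concentration of half-maximal effect; nearly all actives have a fitted effect of over 50% in size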
DT40 TDP1 CPT – growth inhibition of DT40 Tdp1-/-;hTDP1 cells with camptothecin (screen for TDP1 inhibitors). 12% of 420,000 active. chicken DT40 Tdp1-/-;hTDP1 cells + 20 nM CPT, ATP luminescence, 48 h. Potency, µM (series often up to 46.2 µM), for inactives: at the top dose activity change, negative = growth inhibition, hits mostly inhibitors; note: potency is the fitted concentration of half-maximal effect; nearly all actives have a fitted effect of over 55% in size
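Chicken DT40 Tdp1-/- cells complemented with human TDP1, 400 cells/well, exposed to compounds plus 20 nM camptothecin for at least 48 h at 37 C; viability read as ATP content by CellTiter-Glo luminescence.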
* hit, by the source's call; [ ] = dose if it differs, or a comment. Compounds with a hit are over-represented: about 21% of the library has one in this group of screens. Unless noted, calls come from the whole dose curve; as a rule, active = well fitted curve in the direction sought with a large enough effect; inconclusive = small, poorly fitted or top-dose-only effect, or another doubt; inactive = no such curve, though single readings can be large; an effect the other way counts as inactive or inconclusive. % is set by controls: 0 for no effect and ±100 for the full control effect.

CCOC(=O)C1CCN(C(=O)C(C)Sc2nnc3ccccn23)CC1 (centres undefined) was read as IL1B secr inh -14, DT40 TDP1 no CPT -20%, ELG1 repair inh 21% and DT40 TDP1 CPT -20%.
O=C(COc1coc(CN2CCN(c3ccccc3)CC2)cc1=O)Nc1ccc(F)cc1 was read as IL1B secr inh -7, DT40 TDP1 no CPT -27%, ELG1 repair inh -5% and DT40 TDP1 CPT -39%.
For CN(C(=O)c1ccc2c(c1)OCO2)C1CCS(=O)(=O)C1 (centres undefined) the results were IL1B secr inh 6, DT40 TDP1 no CPT 5%, ELG1 repair inh 14% and DT40 TDP1 CPT -8%.
Cc1nn(Cc2ccccc2Cl)c(C)c1C(=O)NCC(c1cccs1)N1CCOCC1 (centres undefined) was read as IL1B secr inh 46, DT40 TDP1 no CPT -21%, ELG1 repair inh -19% and DT40 TDP1 CPT -19%.
`Cc1ccc(C(=O)NCC(c2cccnc2)N2CCc3ccccc32)cc1C` (centres undefined) gave DT40 TDP1 no CPT 15µM* and DT40 TDP1 CPT 7.3µM*.
`Cc1cccc(NC(=S)NCc2ccco2)n1` gave IL1B secr inh 31, RORg inh 1.3µM*, DT40 TDP1 no CPT 7%, ELG1 repair inh 17%, Gal4-VP16 FLuc 4.5µM* and DT40 TDP1 CPT 2%.
For Cc1cc2nc(/C=C/c3cccnc3)[nH]c2cc1C the results were IL1B secr inh 6, RORg inh inconclusive, DT40 TDP1 no CPT 0.018µM*, ELG1 repair inh inconclusive, Gal4-VP16 FLuc -4% and DT40 TDP1 CPT 0.018µM*.
`Cc1ccc(NC(=O)c2ccc(OCC3CCCO3)cc2)cc1` (centres undefined) gave IL1B secr inh 9, RORg inh -7%, DT40 TDP1 no CPT inconclusive, ELG1 repair inh inconclusive, Gal4-VP16 FLuc -18% and DT40 TDP1 CPT inconclusive.
For Cc1ccccc1OCCC(=O)Nc1cc(S(=O)(=O)N2CCCCC2)ccc1N1CCN(C)CC1 the results were IL1B secr inh -9, DT40 TDP1 no CPT inconclusive and DT40 TDP1 CPT inconclusive.
`O=C(CN1C(=O)NC(CCc2ccccc2)C1=O)Nc1cccc(Br)c1` (centres undefined) gave IL1B secr inh -28, DT40 TDP1 no CPT 16µM*, ELG1 repair inh -1% and DT40 TDP1 CPT inconclusive.
`O=c1oc2ccccc2c2c1ncn2CCN1CCOCC1` gave IL1B secr inh 0, RORg inh 1%, DT40 TDP1 no CPT inconclusive, ELG1 repair inh 3%, Gal4-VP16 FLuc 6% and DT40 TDP1 CPT inconclusive.
`CCN(Cc1cnn(C)c1)C(=O)c1ccc2nc(Cc3cccc(Cl)c3)oc2c1` gave IL1B secr inh 0, RORg inh 20%, DT40 TDP1 no CPT 23µM*, ELG1 repair inh 0%, Gal4-VP16 FLuc 18% and DT40 TDP1 CPT 23µM*.
For COc1ccccc1CN1C[C@@H]2C[C@@H](c3ccccc3OC)N3CCC[C@@]23C1=O the results were IL1B secr inh -15, RORg inh 1%, DT40 TDP1 no CPT inconclusive, ELG1 repair inh -4%, Gal4-VP16 FLuc -3% and DT40 TDP1 CPT 16µM*.
Screening COC(=O)c1ccccc1NC(=O)CN1C(=O)COc2ccc(Cl)cc21 returned DT40 TDP1 no CPT inconclusive and DT40 TDP1 CPT -21%.
`CC(=O)N1CCc2cc(Br)cc(S(=O)(=O)N3CCC(C(=O)Nc4cccc(C)c4C)CC3)c21` gave DT40 TDP1 no CPT -23% and DT40 TDP1 CPT -1%.
`CSCCC(NS(=O)(=O)c1ccc2c(c1)oc(=O)n2C)C(=O)NCCc1ccc(C)cc1` (centres undefined) gave DT40 TDP1 no CPT -9% and DT40 TDP1 CPT -8%.
Screening CCC(C)NC(=O)CCc1c(C)nc2nc(-c3cc(OC)cc(OC)c3)nn2c1C (centres undefined) returned IL1B secr inh -4, RORg inh 20%, DT40 TDP1 no CPT inconclusive, ELG1 repair inh inconclusive, Gal4-VP16 FLuc -20% and DT40 TDP1 CPT -27%.
`COc1ccc2c(c1OC)c(=O)n1c3ccc(OC(C)C(=O)NCCCN4CCOCC4)cc3c3ccnc2c31` (centres undefined) gave IL1B secr inh inconclusive, RORg inh -29%, DT40 TDP1 no CPT 6.5µM*, ELG1 repair inh inconclusive, Gal4-VP16 FLuc -18% and DT40 TDP1 CPT 13µM*.
`CCC(NC(=O)c1ccccc1NC(=O)C(C)(C)C)C(=O)N1CC(C)OC(C)C1` (centres undefined) gave IL1B secr inh 47, DT40 TDP1 no CPT -19%, ELG1 repair inh 6% and DT40 TDP1 CPT -15%.
`COc1ccc2cc(CN(CC3CCCO3)C(=S)Nc3ccccc3)c(=O)[nH]c2c1` (centres undefined) gave IL1B secr inh inconclusive, RORg inh -4%, DT40 TDP1 no CPT 6.5µM*, ELG1 repair inh 8.2µM*, Gal4-VP16 FLuc -8% and DT40 TDP1 CPT 5.2µM*.
Screening COc1cc(CC(=O)C(=O)O)oc(=O)c1 returned IL1B secr inh -6, DT40 TDP1 no CPT -6% and DT40 TDP1 CPT 3%.
For COc1cc2c(cc1OC)C(c1ccccc1)N(S(C)(=O)=O)CC2 (centres undefined) the results were IL1B secr inh -11, RORg inh 18%, DT40 TDP1 no CPT 1%, ELG1 repair inh 6%, Gal4-VP16 FLuc 5% and DT40 TDP1 CPT -22%.
`COCCCN1C(=O)c2[nH]nc(-c3cc(C)cc(C)c3O)c2C1c1ccc(O)c(OC)c1` (centres undefined) gave IL1B secr inh 7, RORg inh inconclusive, DT40 TDP1 no CPT inconclusive, ELG1 repair inh -21%, Gal4-VP16 FLuc 5% and DT40 TDP1 CPT 21µM*.
For O=C(C[N+]12CCCc3cccc(c31)CCC2)c1ccc(Cl)c2ccccc12 the results were DT40 TDP1 no CPT -2% and DT40 TDP1 CPT -9%.

Compound activity: PubChem BioAssay, National Center for Advancing Translational Sciences (NCATS)
